Results published in PubChem BioAssay (Tox21).
Several values for one entry are separate records, joined by “and”; a condition that tells them apart may be missing. Equal values may be shown once. Inconclusive results are not listed. A call without a number means that no potency is given here. Some structures have more than one record in an assay (separate samples or runs), and their calls can disagree. Activity calls are given as the source filed them. Unless noted, the call rests on the fitted dose curve; in most records, active means well fitted curve in the direction sought with a large enough effect in the repeat runs; inconclusive means weak or mixed curves; inactive means no such curve, though single readings can be large; an effect the other way counts as inactive or inconclusive.

Experiments:
[1] = qHTS assay to identify small molecule antagonists of the progesterone receptor (PR) signaling pathway - cell viability counter screen (AID 1346798); further: series mostly up to about 92 µM; nearly all actives have a fitted effect of over 50% in size
Summary of the method: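 Following a 4 hr attachment, PR-UAS-bla HEK293T cells in charcoal-stripped FBS medium were exposed to compounds with R5020 for 16 hr; CellTiter-Glo was added and luminescence read after 30 min at room temperature.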

[2] = qHTS assay to identify small molecule agonists of the progesterone receptor (PR) signaling pathway - cell viability counter screen (AID 1346799; calls by dose curve; further: nearly all actives have a fitted effect of over 45% in size; further: potency means the concentration at half of the fitted maximal effect)
Summary of the method: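 Here, 3,000 PR-UAS-bla HEK293T cells per well were treated with compounds for 16 hr after a 6 hr preincubation at 37C and 5% CO2; cell viability is the CellTiter-Glo luminescence signal.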

[3] = qHTS assay to identify small molecule antagonists of the TGF-beta/Smad signaling pathway - cell viability counter screen (AID 1346824); further: nearly all actives have a fitted effect of over 50% in size
Summary of the method: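 SBE-bla HEK 293T cells, incubated overnight, then compound plus 0.25 ng/mL TGF-beta1 (stock added) for 5 hr at 37 C. Viability was read in the same wells by CellTiter-Glo luminescence after 30 min at room temperature.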

[4] = qHTS assay to identify small molecule agonists of the TGF-beta/Smad signaling pathway - cell viability counter screen (AID 1346829); further: top concentration of the series differs between compounds; nearly all actives have a fitted effect of over 45% in size
Summary of the method: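 Cytotoxicity counter screen: CellTiter-Glo luminescence (30 min, room temperature) measured in the SBE-bla HEK 293T reporter wells after 5 hr compound treatment at 37 C and the 2 hr substrate step.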

[5] = qHTS assay to identify small molecule agonists of the TGF-beta/Smad signaling pathway (AID 1346859; active means well fitted activation curve with a large enough effect in the signal ratio in the repeat runs, not every such curve was filed as active; the % refers to the signal ratio; further: series mostly up to about 77 µM)
Summary of the method: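 Each well held 4,000 SBE-bla HEK 293T cells incubated overnight before compound addition; 5 hr later the cleavable FRET substrate went on for 2 hr at room temperature, and fluorescence was read at two emissions.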

[6] = target: Thyrotropin-releasing hormone receptor (Homo sapiens) (UniProt P34981); assay: qHTS assay to identify small molecule antagonists of the thyrotropin-releasing hormone receptor (TRHR) signaling pathway (AID 1346877; active means well fitted inhibition curve with a large enough effect in the repeat runs, not every such curve was filed as active; further: series mostly up to about 51 µM)
Sequence of Thyrotropin-releasing hormone receptor (Homo sapiens) (P34981 whole entry, looked up): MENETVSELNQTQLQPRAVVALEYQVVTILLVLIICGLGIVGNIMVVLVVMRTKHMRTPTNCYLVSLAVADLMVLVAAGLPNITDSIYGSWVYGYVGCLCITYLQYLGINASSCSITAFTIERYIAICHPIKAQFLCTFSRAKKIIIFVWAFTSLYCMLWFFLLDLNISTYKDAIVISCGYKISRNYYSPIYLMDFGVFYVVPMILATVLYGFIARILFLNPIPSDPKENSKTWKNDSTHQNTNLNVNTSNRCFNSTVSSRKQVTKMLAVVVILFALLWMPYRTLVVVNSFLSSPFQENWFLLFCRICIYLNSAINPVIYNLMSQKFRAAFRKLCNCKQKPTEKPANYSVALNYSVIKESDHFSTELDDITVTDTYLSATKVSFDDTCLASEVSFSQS
Summary of the method: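 Antagonism is measured as suppression of the calcium response to 1 nM TRH in TRHR-HEK293 cells that have been dye-loaded for 2 h at 37 °C after overnight plating. Each compound is tested at 15 concentrations in triplicate.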

[7] = target: Thyrotropin-releasing hormone receptor (Homo sapiens) (UniProt P34981); assay: qHTS assay to identify small molecule agonists of the thyrotropin-releasing hormone receptor (TRHR) signaling pathway (AID 1346891; calls by dose curve; further: potency means the concentration at half of the fitted maximal effect; on activation: series mostly up to about 58 µM)
Summary of the method: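 Screening of agonists relied on calcium signalling in HEK293 cells expressing human TRHR: dye loading 2 h at 37 °C preceded compound addition and a 3-min fluorescence time course.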

[8] = Human pregnane X receptor (PXR) small molecule agonists, qHTS cell viability counter screen (AID 1346977); further: nearly all actives have a fitted effect of over 50% in size; further: potency means the concentration at half of the fitted maximal effect
Summary of the method: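 Tox21 qHTS format; PXR-Luc HepG2, 2,000/well, charcoal-stripped FBS 5%. Cpd exposure 24hr. Read: CellTiter-Fluor fluorescence, multiplexed with luciferase.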

[9] = Caspase-3/7 induction in HepG2 cells by small molecules, qHTS assay (AID 1346978); further: nearly all actives have a fitted effect of over 15% in size
Summary of the method: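 Wild-type HepG2 cells, 2,000/well, settled 5 hr at 37 C and 5% CO2, then compound-treated for 17 hr; caspase-3/7 activity read by luminescent Caspase-Glo 3/7 after 30 min at room temperature.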

[10] = Caspase-3/7 induction in CHO-K1 cells by small molecules, qHTS cell viability counter screen (AID 1346979); further: nearly all actives have a fitted effect of over 35% in size; further: potency means the concentration at half of the fitted maximal effect
Summary of the method: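 CellTiter-Fluor viability check, qHTS format: wild-type CHO-K1, 16hr compound treatment, 1hr reagent incubation, fluorescence read.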

SMILES	Potency [1]	Potency [2]	Potency [3]	outcome [4]	Potency [5]	outcome [6]	Potency [7]	Potency [8]	outcome [9]	Potency [10]
CCNc1nc(NC(C)C)nc(SC)n1	inactive	inactive	inactive	inactive	inactive	inactive	inactive	inactive	inactive	inactive
Nc1ccc(Br)cc1	inactive	27.3 µM (active) and inactive	inactive	inactive	inactive	inactive	inactive	inactive	inactive	inactive
OC(O)C(Cl)(Cl)Cl	inactive	inactive	inactive	inactive	inactive	inactive	inactive	inactive	inactive	inactive
CN(C)[C@@H]1C(=O)C(C(N)=O)=C(O)[C@@]2(O)C(=O)C3=C(O)c4c(O)cccc4[C@@](C)(O)[C@H]3C[C@@H]12	inactive	inactive	inactive	inactive	inactive	inactive	inactive	inactive	inactive	inactive
C=C(C)CCl	inactive	inactive	inactive	inactive	inactive	–	–	inactive	inactive	inactive
[O-][Cl+2]([O-])O	inactive	inactive	inactive	inactive	inactive	inactive	inactive	inactive	inactive	inactive
CCCCCCCCCCCC#N	inactive	inactive	inactive	inactive	inactive	–	–	inactive	inactive	inactive
Cc1ccccc1O	inactive	inactive	inactive	inactive	inactive	inactive	inactive	inactive	inactive	inactive
O=S(=O)(c1ccc(O)cc1)c1ccc(O)cc1	inactive	inactive	inactive	inactive	inactive	inactive	inactive	inactive	inactive	inactive
[N-]=[N+]=[N-]	inactive	inactive	inactive	inactive	inactive	inactive	inactive	inactive	inactive	inactive
CC(Oc1ccc(Cl)cc1Cl)C(=O)O (stereo not drawn)	inactive	inactive	inactive	inactive	inactive	inactive	inactive	inactive	inactive	inactive
CC(C)NC(=O)N1CC(=O)N(c2cc(Cl)cc(Cl)c2)C1=O	inactive	inactive	inactive	inactive	inactive	inactive	inactive	50.1 µM (active) and inactive	inactive	19.3 µM (active) and inactive
CC1OC(C)OC(C)O1 (stereo not drawn)	inactive	inactive	inactive	inactive	inactive	–	–	inactive	inactive	inactive
Cc1ccc(N)cc1N	inactive	inactive	inactive	inactive	inactive	inactive	inactive	inactive	inactive	inactive
Oc1ccccc1Cl	inactive	inactive	inactive	inactive	inactive	inactive	inactive	inactive	inactive	inactive
ClCc1cccnc1	inactive	inactive	inactive	inactive	inactive	inactive	inactive	inactive	inactive	inactive
Cc1[nH]c(=O)n(C(C)(C)C)c(=O)c1Cl	inactive	inactive	inactive	inactive	inactive	–	–	inactive	inactive	inactive
Clc1cccc(Cl)c1Cl	inactive	inactive	inactive	inactive	inactive	inactive	inactive	inactive	inactive	inactive
CCCCCOC(=O)c1ccccc1C(=O)OCCCCC	inactive	inactive	inactive	inactive	inactive	inactive	inactive	inactive	inactive	inactive
CC(C)C1(C)N=C(c2nc3ccccc3cc2C(=O)O)NC1=O (stereo not drawn)	inactive	inactive	inactive	inactive	inactive	inactive	inactive	inactive	inactive	inactive
CC(C)C#N	inactive	inactive	inactive	inactive	inactive	inactive	inactive	inactive	inactive	inactive
Clc1ccc(Cl)cc1	inactive	inactive	inactive	inactive	inactive	inactive	inactive	2.17 µM (active) and inactive	inactive	2.17 µM (active)
O=c1[nH]c(=O)[nH]c(=O)[nH]1	inactive	inactive	inactive	inactive	inactive	inactive	inactive	inactive	inactive	inactive
Cc1cccc([N+](=O)[O-])c1	inactive	inactive	inactive	inactive	inactive	inactive	inactive	inactive	inactive	inactive
CCOC(=O)c1ccccc1C(=O)OCC	inactive	inactive	inactive	inactive	inactive	inactive	inactive	inactive	inactive	inactive

SMILES	Potency [1]	Potency [2]	Potency [3]	outcome [4]	Potency [5]	outcome [6]	Potency [7]	Potency [8]	outcome [9]	Potency [10]
CC1C=[C-]C=C1.[C-]#[O+].[C-]#[O+].[C-]#[O+].[Mn]	inactive	inactive	inactive	inactive	inactive	–	–	inactive	inactive	inactive
CCCCOC(=O)c1ccccc1C(=O)OCCCC	inactive	inactive	inactive	inactive	inactive	–	–	inactive	inactive	inactive
O=C(O)c1ccccn1	inactive	inactive	inactive	inactive	inactive	–	–	inactive	inactive	inactive
CC(C)OC(=O)Nc1cccc(Cl)c1	inactive	inactive	inactive	inactive	inactive	inactive	inactive	inactive	inactive	inactive
CCCCN(CC)C(=O)SCCC	inactive	inactive	inactive	inactive	inactive	inactive	inactive	inactive	inactive	inactive
CC(=O)C=C(C)C	inactive	inactive	inactive	inactive	inactive	inactive	inactive	inactive	inactive	inactive
CC(C)OC(=O)Nc1ccccc1	inactive	inactive	inactive	inactive	inactive	inactive	inactive	inactive	inactive	inactive
O=c1[nH]c2ccccc2c(=O)o1	inactive	inactive	inactive	inactive	inactive	inactive	inactive	inactive	inactive	inactive
C=CCO	inactive	inactive	inactive	inactive	inactive	inactive	inactive and 8.71 µM (active)	inactive	inactive	inactive
CCC[CH2][Sn]([Cl])([Cl])[Cl]	inactive	inactive	inactive	inactive	inactive	inactive	inactive	inactive	inactive	inactive
Cc1cc(Cl)ccc1O	inactive	inactive	inactive	inactive	inactive	inactive	inactive	inactive	inactive	inactive
ClCCBr	inactive	inactive	–	inactive	inactive	inactive	inactive	inactive	inactive	inactive
CC(C)(C)OOC(C)(C)C	inactive	–	inactive	inactive	inactive	inactive	inactive	inactive	inactive	inactive
C1CN2CCN1CC2	inactive	–	inactive	inactive	inactive	inactive	inactive and 34.7 µM (active)	inactive	inactive	inactive
CON(C)C(=O)Nc1ccc(Cl)c(Cl)c1	inactive	–	inactive	inactive	inactive	inactive	inactive	inactive	inactive	–
CC(NC(C)(C)C)C(=O)c1cccc(Cl)c1 (stereo not drawn)	inactive	–	inactive	inactive	inactive	inactive	inactive	inactive	inactive	inactive
CC(C#N)CCC#N (stereo not drawn)	inactive	inactive	–	inactive	inactive	inactive	inactive	inactive	inactive	inactive
C[C@]12CC[C@H]3[C@@H](CC[C@@]45O[C@@H]4C(O)=C(C#N)C[C@]35C)[C@@H]1CC[C@@H]2O	inactive	inactive	inactive	inactive	–	–	–	inactive	inactive	inactive
C#CC(C)(C)NC(=O)c1cc(Cl)cc(Cl)c1	inactive	–	inactive	inactive	inactive	inactive	inactive	inactive	inactive	inactive
C=CC(N)=O	inactive	inactive	–	inactive	inactive	inactive	inactive	inactive	inactive	inactive
Cc1ccc(N)cc1Cl	inactive	inactive	–	inactive	inactive	inactive	inactive	inactive	inactive	inactive
Clc1ccccc1Cl	inactive	inactive	–	inactive	inactive	inactive	inactive	inactive	inactive	inactive
CN(C)CCO	inactive	–	inactive	inactive	inactive	inactive	inactive	inactive	inactive	inactive
CCc1cccc(C)c1N(C(=O)CCl)C(C)COC (stereo not drawn)	inactive	inactive	–	inactive	inactive	inactive	inactive	inactive	inactive	inactive
CCCCN(CCCC)SN(C)C(=O)Oc1cccc2c1OC(C)(C)C2	inactive	inactive	inactive	inactive	inactive	–	–	inactive	inactive	69.7 µM (active)
